Assay results reported in PubChem BioAssay AID1852 (Sanford-Burnham Center for Chemical Genomics, 2009).
Among all 2,500 compounds or so, about 1,100 (44%) were called active.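 How the source made its calls: active means inhibition above 50% at 4 µM in the single-point screen; inactive means inhibition of 50% or less.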 The set was probably picked from earlier hits. Some of the results follow.

Assay: TNF-a-driven NF-kB reporter inhibitors, primary screen, selectivity assay for NOD1/NOD2 signaling inhibitor project, cell-based, HEK293T NF-kB-Luc, luminescence (AID 1852)
Settings: TNF-a induced, 14 h, at 4 µM, hits give high values

inhibition, active:
Cc1c(C(=O)N/N=C/c2c(O)ccc3ccccc23)nnn1-c1nonc1N 89%, COC(=O)c1ccccc1NC1=C/C(=N\S(=O)(=O)c2cccs2)c2ccccc2C1=O 99.7%, CCOC(=O)c1ccc(NC(=O)Cn2ncc(Cl)c(Cl)c2=O)cc1 60.3%, CCCCCCCCn1c2c(c(=N)c3ccccc31)CCC2 74.7%, Cc1ccc(NC(=S)N/N=C/c2ccc([N+](=O)[O-])s2)cc1 100%, O=C1/C(=C/c2ccncc2)CCC/C1=C\c1ccncc1 89.9%, CCN(CC)S(=O)(=O)c1ccc(Oc2ccc(S(=O)(=O)N(CC)CC)cc2)cc1 70.1%, Cc1cc(Cl)c(S(=O)(=O)N2CCN(c3ccc(F)cc3)CC2)cc1OCC(=O)NC1CCCCC1 69.7%, O=C(NCCCSc1ccccc1)c1cc(Br)ccc1O 69.9%, Cc1ccc(S(=O)(=O)/N=C2/C=C(Sc3ncn[nH]3)C(=O)c3ccccc32)c(C)c1 100%, CCN(CCn1cccn1)C(=O)CC1C(=O)NCCN1CCc1ccccc1 (stereo not given) 50.2%, Fc1ccccc1/C=N/Nc1nc(-c2ccccn2)nc2ccccc12 98.7%, CN(C)S(=O)(=O)c1ccc(-c2csc(N/N=C/c3ccco3)n2)cc1 99.8%, CC1CCCCN1S(=O)(=O)c1ccc(C(=O)Nc2nnc(-c3ccccc3Cl)o2)cc1 (stereo not given) 97.2%, O=C1N/C(=N\N=C\c2ccccn2)SC1Cc1cccc(SC(F)F)c1 (stereo not given) 109%, C=CCSc1nsc(NC(=O)Nc2cccc(C(C)=O)c2)n1 85.2%, CC1=CCCC(C)(C)C1/C=C/C(C)=N/NC(=O)c1ccncc1 (stereo not given) 59.7%, Cc1c(C#N)c(NC(=O)CCl)n(Cc2cccs2)c1C 101%, CCCN(CCC)S(=O)(=O)c1ccc(C(=O)Nc2nnc(-c3cc(OC)cc(OC)c3)o2)cc1 68.9%, O=S(=O)(c1ccc(N=C2NN=C(c3cc(F)ccc3F)CS2)cc1)N1CCOCC1 77.4%, O=C(N/N=C/c1ccc([N+](=O)[O-])o1)c1ccccc1NS(=O)(=O)c1cccs1 61.1%, CCN1/C(=C/c2ccc3cc(C)ccc3[n+]2CC)Sc2cc(C)c(C)cc21 54.5%, COc1cc(/C=C2/SC(=Nc3ccc(O)cc3)NC2=O)ccc1O 89.8%, COc1cc(SC)ccc1C(=O)Nc1nc2ccccc2[nH]1 103%, CCc1ccc(-c2nc(CSCC(=O)N3CCN(c4ccccn4)CC3)c(C)o2)cc1 73.1%, Cc1ccc(-n2nc3c(=O)n(C(C)C(=O)NCCc4cccs4)nc(C)c3c2C)cc1 (stereo not given) 60.4%, N#CC1=C(N)C(C#N)(C#N)C(c2cccnc2)C2CC(c3ccccc3)CC=C12 (stereo not given) 83.6%, O=C(Nc1nnc(-c2ccc3c(c2)CCCC3)o1)c1ccccc1Cl 106%, CC(C)(C)c1ccc(S(=O)(=O)/N=C2\C=C(NS(=O)(=O)c3ccccc3)C(=O)c3ccccc32)cc1 96.3%, CN(C)Cc1c(C(=O)N/N=C/c2cccc(OCc3c(F)cccc3Cl)c2)nnn1-c1nonc1N 74%, Cc1csc2c(N3CCN(C(=O)Nc4ccc(Cl)c(Cl)c4)CC3)ncnc12 52.5%, Cc1ccc(OCC(=O)c2cc(C)n(-c3ccccc3)c2C)c([N+](=O)[O-])n1 72.3%, N=C1SC(c2ccccc2)C(=O)N1c1ncc(Cc2ccccc2)s1 (stereo not given) 107%, CCOC(=O)c1sc(NC(=O)c2cc(-c3ccccc3C)nc3ccccc23)c(C#N)c1C 92.5%, CCN1/C(=C/c2cccc[n+]2C)Sc2ccc(OC)cc21 50.4%, O=C(Nc1ccccc1C(=O)O)c1cc(S(=O)(=O)Nc2cccc(F)c2)ccc1Cl 58.9%, CC(=O)c1c(C)n(-c2ccccc2)c2ccc(O)cc12 68%, CC1=C(C(=O)OCc2ccc3c(c2)OCO3)C(c2ccc(Cl)cc2)NC(=O)N1 (stereo not given) 102%, CC(C)(C)C(=O)Nc1ccc(NC(=O)c2ccco2)nc1 98.2%, O=C(CNC(=O)OCc1ccccc1)Oc1cc2oc(=O)cc(-c3ccccc3)c2cc1Cl 83.1%

inhibition, inactive:
CCOC(=O)c1cc(C(=O)Nc2ccc(S(=O)(=O)Nc3ccc(OC)cc3)cc2)nn1C 18.6%, CCN(CC)CCNC(=O)c1ccc(NC(=O)C2CCN(c3ncnc4sc(C)c(C)c34)CC2)cc1 43.8%, Cc1nc2cc(N3CCN(C)CC3)c(NC(=O)Cc3ccccc3)cc2c(=O)n1Cc1ccccc1 -21.7%, C=C1CC2C(CCC3(C)C2CCC3(O)C(C)=O)C2(C)CCC(=O)C=C12 (stereo not given) 13.6%, COc1ccc(NC(=O)CN2CCc3ccccc3C2)c([N+](=O)[O-])c1 -10.5%, Cc1ccc(C(=O)NC(=C(Cl)Cl)S(=O)(=O)c2ccc(C)cc2)cc1 4.6%, COC(CN(C(=O)CCl)C(C(=O)NC1CCCC(C)C1C)c1ccc(C)cc1)OC (stereo not given) 15.4%, Cc1ccc(NC(=O)c2cc(=O)c3ccccc3o2)cc1S(=O)(=O)N1CCCCC1 23.9%, O=S(=O)(Nc1nc2ccccc2nc1Nc1ccc2c(c1)OCO2)c1ccc(F)cc1 18%, CCCCc1cc(=O)oc2cc(O)cc(O)c12 21.4%, CC(=O)N1CCCc2cc(S(=O)(=O)N3CCCC(C(=O)N4CCN(c5cc(C)ccc5C)CC4)C3)ccc21 (stereo not given) 45.4%, O=C(CN(Cc1ccccc1)S(=O)(=O)c1ccc2c(c1)OCCO2)Nc1ccc2c(c1)OCCO2 8.4%, O=C(CSCc1ccccc1Cl)N1CCN(c2ccccn2)CC1 -30.9%, COc1cc(CNc2ccc3[nH]c(=O)[nH]c3c2)ccc1OCc1ccccc1C 37.1%, Cc1nc2c(-c3ccc(Cl)cc3)cnn2c(N)c1-c1ccc(F)cc1 -246%, CCSc1nnc(Cc2cc(=O)[nH]c(=O)[nH]2)n1-c1cc(C)ccc1C 16.9%, COc1cc(/C=C2\C(=N)N3N=C(S(C)(=O)=O)SC3=NC2=O)ccc1OCCOc1ccc(C)cc1 -39.5%, COc1cccc(C(=O)c2sc(NC(C)C)nc2N)c1 41.4%, Cc1ccc(Nc2nc(N)nc(CCl)n2)cc1 -3.9%, O=C(Nc1ccc2oc(-c3cccnc3)nc2c1)c1ccc([N+](=O)[O-])o1 43.1%, CCOC(=O)c1ccc(NC(=O)C2CCCN(S(=O)(=O)c3ccc(F)cc3)C2)cc1 (stereo not given) -6.1%, CCOc1ccc(C(=O)/C=C/c2cc(OC)c(OC)c(OC)c2)cc1 9.7%, Cc1cc(-c2n[nH]c(=S)n2/N=C/C(Cl)=C/c2ccccc2)n[nH]1 -31.5%, CC(=O)c1c(C)n(-c2ccc(Cl)cc2)c2ccc(O)cc12 12.3%, Cc1ccc(-c2nnc(Sc3nc4ccccc4o3)c3ccccc23)cc1 -46.1%, COc1cc([N+](=O)[O-])cc2sc(NC(=O)c3c(F)cccc3F)nc12 16.4%, Cc1cccc(Nc2nc(N)nc(CCl)n2)c1C 18.1%, Cc1cc([N+](=O)[O-])ccc1-c1ccc(/C=N/NC(=O)c2ccc(Br)o2)o1 -0.2%, CCOC(=O)C(=Cc1ccc(OCc2ccc([N+](=O)[O-])cc2)c(OC)c1)C(=O)OCC 11.6%, CCCC1/C(=N/O)CC(c2ccccc2)NC1c1ccccc1 (stereo not given) 31.6%, COc1ccc2c(c1)oc(=O)c1ccccc12 -18.4%, COc1cc(NC(=O)c2cc3ccccc3cc2O)c(OC)cc1Cl 47.5%, CN(C)c1cc[n+](CC(=O)c2ccc(-c3ccccc3)cc2)cc1 47.3%, O=[N+]([O-])c1ccc(N2CCN(c3ccccc3)CC2)nc1 -49.6%, Cc1cc(C(=O)Nc2nc(-c3ccccn3)cs2)ccc1[N+](=O)[O-] -1%, O=C(COc1nsnc1N1CCOCC1)Nc1ccc(Br)cc1 4.1%, O=C(N/N=C/c1cc(Br)c(Br)s1)c1ccncc1 2.7%, CC(=O)c1cn(CCOc2ccccc2C)c2ccccc12 46.6%, COc1ccccc1N1CCN(C(=O)c2sc3ncnc(N4CCN(c5ccccn5)CC4)c3c2C)CC1 -30.1%, Cc1ccc(NC(=O)Cc2ncc(C(F)(F)F)cc2Cl)cc1Cl -15.6%, CCN(CC)c1ccc(/C=C/c2ccc3ccc(OC)cc3[n+]2CC)cc1 38.2%, CSc1cccc(NS(=O)(=O)c2ccc(-c3coc(C)n3)cc2)c1 24.6%, O=C(Nc1c(Cl)ccc2nsnc12)c1ccc([N+](=O)[O-])o1 16%, O=C(NCc1ccccc1)c1ccc(C2SCC(=O)N2Cc2ccccc2)cc1 (stereo not given) 33.1%, CC(C)n1c(SCC(=O)N2CCCCC2)nc2c1c(=O)n(C)c(=O)n2C 40.9%, O=C(Cc1cccs1)N/N=C\c1ccc([N+](=O)[O-])s1 49.1%, CN1CCN(c2ccc(C(CC(N)=O)NC(=O)c3ccccc3)cc2[N+](=O)[O-])CC1 (stereo not given) 10.7%, COc1ccc(C(=O)n2cc(C(=O)c3cc(C)ccc3O)cn2)cc1OC 36.5%, CC1Sc2ccc(S(=O)(=O)CCC(=O)N3CCN(c4ccccc4F)CC3)cc2NC1=O (stereo not given) 39.3%, Fc1ccc(C2CCCN2Cc2nc(Cc3ccccc3F)no2)cc1 (stereo not given) -0.4%
